Data: PubChem BioAssay
A number with no mark means an inactive call. Calls of active or inactive are those of the source.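 How the source made its calls: active means growth inhibition above 50% at the single 2 µM test dose, taken to imply half-maximal potency below 2 µM; inactive means the rest.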

test: antimalarial activity against Dd2 strain (AID 2302);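 further: 0% = DMSO untreated growth and 100% = chloroquine plus artemisinin killed control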; conditions: P. falciparum Dd2 in RBCs, LDH growth readout, 72 h; at 2 µM; active compounds read high

Q: With `CCc1c(CCNCCCCCCNCCc2ccc(Br)cc2)ccc(O)c1O` as the molecule, how does the growth inhibition read?
A: The growth inhibition was 1%.

Q: For `O=C(c1cc(-c2cccs2)[nH]n1)N1CCN(S(=O)(=O)c2ccc(Cl)cc2)CC1`, which growth inhibition is on record?
A: Its growth inhibition is 95% (active).

Q: With `Nc1nc(N)c2c(ccc3c2ccn3Cc2ccc(Cl)cc2)n1` as the molecule, how does the growth inhibition read?
A: The growth inhibition was 99% (active).

Q: For `CC[C@@H]([C@@H](Cc1cc2ccccc2s1)C(=O)N[C@@H](CCCCNC(=O)OCc1ccccc1)C(=O)Nc1ccccn1)N(O)C=O`, which growth inhibition is on record?
A: Its growth inhibition is 70% (active).

Q: For `CCc1cc(C(=O)c2cccc(C)c2)c(NC(=O)CN2CCN(C(=O)c3ccco3)CC2)s1`, which growth inhibition is on record?
A: The growth inhibition was 85% (active).

Q: With `NC(=O)CCC(NC(=O)CNC(=O)Nc1cccc(C(F)(F)F)c1)C(=O)O` (centres undefined) as the molecule, how does the growth inhibition read?
A: Its growth inhibition is 93% (active).

Q: Which growth inhibition does the source give for `CCOC(=O)N/N=C/[C@H](CCc1ccccc1)NC(=O)[C@H](CC(C)C)NC(=O)c1cc2cccc(OC)c2o1` here?
A: Its growth inhibition is 58% (active).

Q: With `NC(N)=NN=Cc1c2ccccc2c(Cl)c2c(Cl)cccc12` as the molecule, how does the growth inhibition read?
A: The growth inhibition was 72% (active).

Q: With `NC1=NC(c2ccccc2)(c2ccccc2)C(=O)N1CC=Cc1ccccc1` as the molecule, how does the growth inhibition read?
A: The growth inhibition was 70% (active).

Q: Which growth inhibition does the source give for `Cc1cccc(CNc2nc(C)cc(N[C@@H](Cc3ccccc3)C(=O)NC3CCCC3)n2)c1` here?
A: The growth inhibition was 97% (active).

Q: With `O=C(Nc1cccc(-c2ccc(-c3nc4ccccc4[nH]3)cc2)c1)Nc1ccc(F)c(F)c1F` as the molecule, how does the growth inhibition read?
A: Its growth inhibition is 38%.

Q: For `O=C(Nc1ccccc1)N(Cc1cccc(-c2cccc(CNCCc3ccccc3)c2)c1)C1CCN(Cc2ccccc2)CC1`, which growth inhibition is on record?
A: Its growth inhibition is 87% (active).

Q: With `COc1ccc(CCN(Cc2cccs2)C(=O)c2cc3sccc3n2C)cc1OC` as the molecule, how does the growth inhibition read?
A: The growth inhibition was 97% (active).

Q: For `CN(C)c1ccc(-c2ccc(C(=O)NC3CCN(Cc4ccc5c(c4)OCCO5)CC3)s2)cc1`, which growth inhibition is on record?
A: Its growth inhibition is 73% (active).
